Platelet DG rel: platelet dense granule release activity; human platelet-rich plasma, SFLLRN dense granule ATP release, luminescence; 300,000 compounds, 0.22% hits; inhibition, %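 (compounds screened at 7.5 µM in platelet-rich plasma)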;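 active means mean replicate score, as percent of positive control, at or above 50; inconclusive means mean below 50 but at least one replicate at or above 50; inactive means mean and every replicate below 50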
SENP8 block-1: inhibitors of human SENP8 protease | Q96LD8 | purified SENP8, Z-RLRGG-aminoluciferin cleavage, luminescence | inhibition, % at 10 µM | 330,000 compounds, 1.2% hits; in the data active means inhibition above about 50%
SENP8 block-2: inhibitors of human SENP8 protease; Q96LD8; recombinant SENP8, Nedd8 substrate fluorescence; inhibition, % at 20 µM; 360,000 compounds, 0.64% hits; in the data active means inhibition mostly above about 40%, no sharp cut-off; inactive means mostly below about 27%
SENP6 inh: inhibitors of human SENP6 protease; Q9GZR1; Recombinant SENP6 catalytic domain, aminoluciferin luminescence; inhibition, % at 10 µM; 330,000 compounds, 1.8% hits; AID 2599;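 active means inhibition above about 50% at the single tested dose, limit read from the data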;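 further: plate controls were DMSO wells with enzyme for no effect and DMSO wells lacking enzyme for full effect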
Target sequence (Q9GZR1 628-1112 limits assumed): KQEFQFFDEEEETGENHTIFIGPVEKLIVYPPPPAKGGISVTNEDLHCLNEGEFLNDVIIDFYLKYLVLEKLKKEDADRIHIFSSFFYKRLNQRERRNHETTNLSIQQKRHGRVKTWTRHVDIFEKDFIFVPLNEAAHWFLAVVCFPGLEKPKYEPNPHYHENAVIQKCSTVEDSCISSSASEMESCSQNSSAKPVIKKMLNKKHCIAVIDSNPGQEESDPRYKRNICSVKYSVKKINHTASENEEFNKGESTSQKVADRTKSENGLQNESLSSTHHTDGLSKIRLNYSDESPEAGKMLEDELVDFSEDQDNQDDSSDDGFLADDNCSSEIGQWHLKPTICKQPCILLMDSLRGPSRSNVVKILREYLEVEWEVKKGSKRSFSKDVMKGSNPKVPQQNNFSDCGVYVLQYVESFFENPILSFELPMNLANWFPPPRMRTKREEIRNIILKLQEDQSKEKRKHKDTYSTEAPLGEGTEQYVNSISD
SENP7 block: SENP7 protease inhibition. inhibition, % at 5 µM. 330,000 compounds, 1.5% hits. Q9BQF6. recombinant SENP7, Z-RLRGG-aminoluciferin luminescence, 40 min;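 active means inhibition above about 50% at the single test dose, limit read from the data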;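 further: plate controls were DMSO with enzyme for no effect and no enzyme buffer wells for full effect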
SENP8 conf: confirmation of human SENP8 protease inhibitors | shares compounds with SENP7 block | Recombinant SENP8, Z-RLRGG-aminoluciferin luminescence, 60 min | inhibition, % at 12.5 µM | 6,200 compounds, 40% hits | AID 488912;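 active means mean inhibition across replicates above about 50%, limit read from the data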
SENP6 confirm: confirmation of human SENP6 protease inhibitors | recombinant SENP6, Z-RLRGG-aminoluciferin luminescence | shares compounds with SENP7 block | 6,200 compounds, 58% hits | inhibition, % at 12.5 µM
SENP7 conf: confirmation of human SENP7 protease inhibitors. shares compounds with SENP7 block. recombinant SENP7, Z-RLRGG-aminoluciferin luminescence, 40 min. inhibition, % at 12.5 µM. 6,200 compounds, 69% hits
Casp3 select: caspase-3 inhibition (SENP selectivity assay); AID 488918; 6,200 compounds, 60% hits; shares compounds with SENP7 block; inhibition, % at 12.5 µM; purified caspase-3, Z-DEVD-aminoluciferin luminescence, 60 min;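 active means mean inhibition above about 50%, limit read from the data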;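 further: plate controls were enzyme with DMSO for no effect and wells without caspase-3 for full effect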
Luc interf: luminescence interference (SENP counter-screen) | AID 488919 | 6,200 compounds, 39% hits | inhibition, % at 12.5 µM | shares compounds with SENP7 block | Pre-incubated SENP8/Z-RLRGG-aminoluciferin, luciferase luminescence interference;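 active means mean inhibition above about 50% when retested at one dose, limit read from the data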;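 further: plate controls were DMSO wells with completed reaction for no effect and substrate without enzyme for full effect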
An asterisk follows results filed as active; u = inconclusive; x = no result given. Only some compounds are listed: those with a hit (about 2.4% of all), similar ones and a draw of the others.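 How the source made its calls, unless noted: active means mean inhibition above about 50% in the one-dose retest (limit read from the data); inactive means the rest.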

SMILES | Platelet DG rel | SENP8 block-1 | SENP8 block-2 | SENP6 inh | SENP7 block | SENP8 conf | SENP6 confirm | SENP7 conf | Casp3 select | Luc interf
Cc1ccc2nc(-c3ccc(NC(=O)C4CCCO4)cc3)[nH]c2c1 (stereo not given) | 8 | 8 | -268 | 53* | 40 | 45 | 41 | 68* | 58* | 45
CCOc1ccc(NC(=O)c2nccnc2CO)cc1 | 20 | 14 | -12 | 53* | 48 | 38 | 35 | 74* | 82* | 55*
COc1ccc(C(=O)Nc2ccc(C(=O)Nc3cccc(C)c3)cc2)cc1 | 1 | 0 | 6 | 8 | 0 | x | x | x | x | x
COc1cccc(NC(=O)Nc2ccc3c(c2)nc(C)n3C)c1 | 24 | 78* | 8 | 91* | 90* | 86* | 85* | 98* | 94* | 86*
OC(COC(c1ccccc1)c1ccccc1)CN1CCN(c2cccc(Cl)c2)CC1 (stereo not given) | 3 | -5 | 3 | 101* | -10 | 4 | -2 | 0 | -3 | -4
CCCCN=C1CC(C)(C)CC(=O)/C1=C(/O)CCC | -2 | 3 | 19 | 7 | 3 | x | x | x | x | x
CCc1nc2ccc(C(=O)NCCCn3ccnc3)cn2c1N(C)C(=O)C1CCCCC1 | x | x | -27 | x | x | x | x | x | x | x
CCCCn1nnnc1C1(C)CCC(=O)N1CC1CCCCC1 (stereo not given) | x | x | 7 | x | x | x | x | x | x | x
Cc1cccc(NC(=O)CN(C)C(=O)/C=C/c2ccccc2)c1C | x | -6 | 10 | -1 | 7 | x | x | x | x | x
Cc1cc(C(=O)COC(=O)c2ccncc2)c(C)n1Cc1ccco1 | 0 | -10 | 5 | -6 | 6 | x | x | x | x | x
Cc1ccc(-c2csc(N3C(=N)SCC3=O)n2)cc1 | 5 | 51* | x | 0 | 71* | 2 | 13 | 10 | 16 | 8
Cc1c(C(=O)N2CCN(S(=O)(=O)c3ccccc3)CC2)oc2ccc(Br)cc12 | x | -1 | -1 | -4 | 6 | x | x | x | x | x
O=C(NCCO)C(=O)NCC(c1cccs1)S(=O)(=O)c1ccc(F)cc1 (stereo not given) | x | x | 17 | x | x | x | x | x | x | x
O=C1c2cccc(OCC(=O)N3N=C(c4cccs4)CC3c3ccc(F)cc3)c2CCN1Cc1cccnc1 (stereo not given) | -7 | -6 | -405 | -13 | -6 | x | x | x | x | x
COc1cc(OC)cc(C(=O)Nc2ccc([N+](=O)[O-])cn2)c1 | 18 | 25 | 5 | 50 | 81* | 9 | 11 | 24 | 46 | 12
CC(C)Cc1cc(C(=O)Nc2ccc3c(c2)OCO3)no1 | 9 | 40 | 9 | 66* | 53* | 17 | 39 | 80* | 60* | 8
Cc1nnc(N2C(=O)C(O)=C(C(=O)c3ccco3)C2c2ccc(F)cc2)s1 (stereo not given) | -5 | -4 | -34 | 10 | 6 | x | x | x | x | x
Clc1ccc(-c2cn3c(n2)-c2ccccc2C3)cc1Cl | 7 | 93* | 2 | 94* | 98* | 43 | 84* | 94* | 80* | 38
CC(Sc1nncn1C)C(=O)Nc1ccc2ccccc2c1 (stereo not given) | x | -3 | 6 | -11 | 7 | x | x | x | x | x
O=C(Nc1ccc2ccccc2n1)c1ccc(Cl)cc1 | -11 | 50* | 0 | 56* | 72* | 25 | 48 | 59* | 59* | 16
c1ccc(-n2nnc(-c3nccs3)n2)cc1 | 9 | 77* | -2 | 82* | 77* | 71* | 82* | 97* | 92* | 71*
CC(C)(C)C(=O)CSc1nc2c(c(-c3cccs3)c1C#N)CCC2 | -8 | -2 | -222 | 5 | -5 | x | x | x | x | x
CCCC(=O)Nc1cc(C(=O)N(C)CC(OC)OC)ccc1S(=O)(=O)c1ccc(C)cc1 | 6 | 1 | 2 | -6 | 4 | x | x | x | x | x
O=C(c1ccco1)c1coc2c1cc(O)c1ccccc12 | -7 | -5 | 21 | 60* | 20 | -14 | 7 | -1 | 1 | -3

Screens: PubChem, several laboratories
